Assay outcomes: PubChem BioAssay, several laboratories
Sampled rows, rich in hits. Any-hit rate of the full collection: about 3.2%.
TROY NFkB inh = inhibitors of TROY-dependent NF-kB signaling; Q293 LMP1-TROYcd NF-kB luciferase reporter, 4 h; inhibition, % at 10 µM; hit rate 0.98% among 360,000; AID 1347056;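 active means compounds whose plate-normalised and pattern-corrected inhibition of the luciferase reporter signal at the single screening dose is 50% or more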
LGR2 antag = blocks bursicon-induced cAMP signaling via Drosophila LGR2 | HEK293 LGR2, CRE-luciferase, bursicon-stimulated, 4 h | inhibition, % at 9.99 µM | hit rate 0.35% among 380,000 | AID 720647;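 active means drop in luminescence signal, shown as inhibition above about 50% in the replicate tests, limit read from the data, passing the limit was not always enough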;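 further: agonist challenge used bursicon conditioned medium at about half maximal strength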
EWS-Fli block = EWS/Fli transcriptional activity inhibition; A673 NR0B1-luciferase reporter, viability-normalised; inhibition, % at 12.6 µM; hit rate 0.67% among 350,000;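 active means mean inhibition of at least 50% after viability correction, with every replicate also passing that limit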;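 further: firefly luciferase signal divided by Alamar Blue viability fluorescence both relative to DMSO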
PAX8 inh HTS = PAX8 transcriptional activity inhibition. RMG-I TPO-luciferase reporter, SteadyGlo, 24 h. inhibition, % at 12.6 µM. hit rate 1.2% among 360,000. AID 652154;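 active means mean replicate inhibition at least 60% with every replicate also reaching 60%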;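 further: luciferase light reporting Pax8 driven TPO promoter activity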
LMP1 NFkB inh = Epstein-Barr LMP1 NF-kappaB reporter inhibition; LMP1-induced NF-kappaB luciferase reporter cells, luminescence; inhibition, % at 12.5 µM; hit rate 0.69% among 350,000; in the data active means inhibition above about 41%
TWEAK Fn14 block = TWEAK-Fn14 signaling inhibition; inhibition, % at 10 µM; TWEAK-stimulated Fn14 reporter cells, luciferase luminescence, 8 h; hit rate 2% among 360,000; in the data active means inhibition above about 50%
Numbers stand for hits; - = inactive; . = no result shown.

SMILES | TROY NFkB inh | LGR2 antag | EWS-Fli block | PAX8 inh HTS | LMP1 NFkB inh | TWEAK Fn14 block
O=C(CCl)N1c2ccccc2OCC1c1ccccc1 (configuration not stated) | - | - | - | - | - | -
CCCN1[C@@H]2c3ccc(-c4cccc(OC)c4)c(=O)n3C[C@H]1[C@H](CO)[C@H]2C(=O)NCC | . | - | - | . | . | .
COc1ccc(NC(=O)C(=O)NCC2CCCN2S(=O)(=O)c2cc(C)ccc2C)cc1 (configuration not stated) | - | - | 57.5 | - | - | -
O=C(NCC1CCCO1)C(=O)NCC(c1ccco1)N1CCN(c2ccccc2)CC1 (configuration not stated) | - | - | - | 151 | - | -
COCC(=O)N1C[C@H](C)[C@@H](OC)CN(C)C(=O)c2ccc(NC(=O)Nc3cccc(F)c3)cc2OC[C@H]1C | . | - | - | . | . | .
CCS(=O)(=O)c1ccc(N=Nc2ccc(O)c3ncccc23)c(OC)c1 | - | - | - | 97 | - | 65
O=C1N[C@@H](c2ccccc2)COC(=O)[C@@H](Cc2ccc(F)cc2)CC/C=C/C[C@@H]1CC(=O)N(CCO)Cc1ccccc1 | - | - | - | - | - | 60
C=C1C(=O)C23CCC4C(C)(C(=O)OC)CCCC4(C)C2CCC1(O)C3 (configuration not stated) | 88 | . | 56 | 134 | 62 | 98
CN(C)C(=O)c1cccc(-c2ccc3c(c2)[C@H]2[C@H](CCN2C(=O)c2ccncc2)[C@H](CO)N3C)c1 | . | - | - | - | . | .
C[C@@H]1CCCCO[C@H](CN(C)CC2CC2)[C@H](C)CN([C@H](C)CO)C(=O)c2cc(NC(=O)NC3CCCCC3)ccc2O1 | . | - | - | - | . | .
O=C(Nc1nc2cc(Cl)ccc2s1)C1CCCN(S(=O)(=O)c2cccc3cccnc23)C1 (configuration not stated) | - | . | . | . | - | 84.3
O=C(c1ccncc1)N1CC2(C1)[C@@H](c1ccccc1)[C@@H](CO)N2CC1CCOCC1 | . | - | - | - | . | .
COc1ccc(-c2sc3ccccc3c2-c2ccc(OCCN(C)C)cc2)cc1 | - | - | - | 100 | - | -
C[C@@H]1CN([C@@H](C)CO)C(=O)c2cccc(NC(=O)C3CCOCC3)c2O[C@@H]1CN(C)S(C)(=O)=O | . | - | - | - | . | .
COCC(=O)N1CC2(C1)CN(Cc1ccccc1F)[C@H](CO)c1[nH]c3cc(OC)ccc3c12 | . | - | - | . | . | .
NNC(=O)CCN1CCCCC1 | 70 | - | - | - | - | 86
C[C@@H]1CN([C@H](C)CO)C(=O)c2cc(NS(=O)(=O)c3ccccc3)ccc2O[C@H]1CN(C)S(C)(=O)=O | . | - | - | . | . | .
Nc1c(C(O)(C(F)(F)F)C(F)(F)F)cc(C(O)(C(F)(F)F)C(F)(F)F)c2ccccc12 | 52 | . | . | . | - | -
Brc1csc(/C=N/Nc2nc3ccccc3s2)c1 | - | - | . | . | - | -
Cc1ccoc1C(=O)Nc1ccc2ccccc2c1 | - | 60 | 51 | - | - | -
CNC[C@@H]1Oc2ccc(NC(=O)NC(C)C)cc2CC(=O)N([C@H](C)CO)C[C@@H]1C | . | - | - | - | . | .
Cc1cc(/C=C2/C(=O)NN(c3ccccc3)C2=O)c(C)n1-c1cccc(O)c1 | 81 | - | - | - | - | 92
O=C(C=C=Nc1ccccc1)C(=O)N=C=Cc1ccccc1 | 51 | - | - | 80 | - | 86
Cc1ccc(S(=O)(=O)N2CCCCC2)cc1NC(=O)Cn1cnnn1 | - | - | - | - | - | -
NC(=O)c1ccsc1NC(=O)COC(=O)c1ccc([N+](=O)[O-])o1 | - | - | - | - | - | -
SMILES | TROY NFkB inh | LGR2 antag | EWS-Fli block | PAX8 inh HTS | LMP1 NFkB inh | TWEAK Fn14 block
C[C@@H]1CCCCO[C@H](CN(C)C(=O)c2ccccc2)[C@H](C)CN([C@@H](C)CO)C(=O)c2cc(NC(=O)c3ccccc3)ccc2O1 | . | - | . | - | . | .
CCn1c(NC(=O)Nc2ccccc2OC)nc2ccccc21 | . | . | . | . | - | 62
C[C@@H]1CN([C@H](C)CO)C(=O)Cc2cc(NC(=O)Nc3ccc(C(F)(F)F)cc3)ccc2O[C@@H]1CN(C)S(=O)(=O)c1ccc(F)cc1 | . | - | - | - | . | .
COc1ccc(CN(C)C[C@H]2Oc3ccc(NC(=O)NC4CCCCC4)cc3CC(=O)N([C@@H](C)CO)C[C@H]2C)cc1 | . | - | . | - | . | .
Cc1cc(C)c2sc(NC(=O)C3CC3)nc2c1 | - | . | - | - | 48.3 | -
Cc1c(CNCC(C)c2ccccc2)c(C(=O)O)c(C)n1Cc1ccccc1 (configuration not stated) | - | - | - | - | - | -
O=c1[nH]c(=O)n(C2OC(CO)C(O)C(O)C2O)cc1F (configuration not stated) | . | . | - | . | . | .
CC(=O)c1cc2c(C)c(C(=O)c3ccccc3)oc2cc1O | - | - | . | - | - | 55
CC(=O)c1ccc(-n2c(CCC(=O)O)ccc2-c2ccccc2)cc1 | 58 | - | - | - | - | 76
Cc1ccc(N(C(=O)c2cc3ccccc3oc2=O)C2C=CS(=O)(=O)C2)cc1 (configuration not stated) | - | - | - | 77 | - | -
Cc1ccc(CCNC(=O)Cc2ccc(NC3=NC4CS(=O)(=O)CC4S3)cc2)cc1 (configuration not stated) | - | - | - | - | 85 | -
